Legend:
Assay in all cases: PBM binding z-score (relative to random genomic background probes); higher = stronger binding; sequences stand for … in GC…GCGATTGACAGCGTAGAATGAAGG
[1] = test system: FXR:RXRa (NR concentration 270 nM, RXRa partner concentration 90 nM)
How it was run: (§1)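 Binding z-scores were set against random background probes. The data came from custom Agilent 4×180K protein-binding microarrays carrying double-stranded probes with 34-nt variable regions, incubated 1 h with ligand-free nuclear receptor dimers. Partner-specific antibodies detected binding, and scanned fluorescence was regression-normalized.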

[2] = test system: LXRa:RXRa (NR concentration 270 nM, RXRa partner concentration 90 nM)
How it was run: as §1

[3] = test system: LXRa homodimer (NR concentration 270 nM)
How it was run: as §1

[4] = test system: LXRb:RXRa (NR concentration 270 nM, RXRa partner concentration 90 nM)
How it was run: as §1

[5] = test system: LXRb homodimer (NR concentration 270 nM)
How it was run: as §1

[6] = test system: PPARa:RXRa (NR concentration 270 nM, RXRa partner concentration 90 nM)
How it was run: as §1

[7] = test system: PPARg:RXRa (NR concentration 180 nM, RXRa partner concentration 90 nM)
How it was run: as §1

[8] = test system: PPARg:RXRa 270nM:90nM, anti-RXR (NR concentration 270 nM, RXRa partner concentration 90 nM)
How it was run: as §1

[9] = test system: PPARg:RXRa 30nM:10nM, anti-RXR (NR concentration 30 nM, RXRa partner concentration 10 nM)
How it was run: as §1

[10] = test system: PPARg:RXRa 90nM:30nM, anti-RXR (NR concentration 90 nM, RXRa partner concentration 30 nM)
How it was run: as §1

| Sequence | PBM binding z-score [1] | PBM binding z-score [2] | PBM binding z-score [3] | PBM binding z-score [4] | PBM binding z-score [5] | PBM binding z-score [6] | PBM binding z-score [7] | PBM binding z-score [8] | PBM binding z-score [9] | PBM binding z-score [10] |
| --- | --- | --- | --- | --- | --- | --- | --- | --- | --- | --- |
| TTACCATGGTGAAGGTCGTTGATCCCTCTGTAGA | 1.59 | 1.54 | -0.212 | 1.35 | -0.704 | 1.64 | 1.06 | 2.74 | 1.09 | 2.44 |
| CACACAGGGTCAGCTAGGCCAGAGTAGGGACGGC | 4.77 | 2.64 | -0.0558 | 2.18 | 0.152 | 4.32 | 3.21 | 2.62 | 0.502 | 1.62 |
| CGTCCAAGGTCATAGGAGCTCAGTGAAGACAGAT | 7.5 | 5.19 | 0.569 | 3.82 | 0.584 | 5.64 | 4.69 | 5.04 | 1.57 | 3.6 |
| CGAACTGGGTCATCCAGGACAGTGAATACATTGA | 3.3 | 1.9 | 0.0995 | 1.9 | -0.478 | 4.92 | 7.51 | 5.92 | 3.5 | 5.51 |
| GGAACGAGGGCATTCAAGTTGATAGCATGGCGAT | 1.18 | 1.46 | -0.583 | 0.241 | -0.723 | 1.52 | 1.12 | 0.948 | -0.0725 | 0.427 |
| ACTATTAGTTGACTTAGGGCAACTGATACGACGC | 0.17 | 0.0575 | 0.162 | 0.0522 | 0.38 | 0.0544 | 0.858 | 0.0451 | 0.501 | 0.431 |
| TAGTCTAGGTCATTCAGGGGCCAGTATAGAAAGC | 4.17 | 4.28 | 2.05 | 3.15 | 3.06 | 4.05 | 4.7 | 4.38 | 2.33 | 3.77 |
| TGTCAAAGTTCAAAGGTAACGTTAGTATCCACAC | 7.28 | 6.46 | 4.63 | 4.65 | 1.95 | 5.88 | 8.96 | 7.52 | 5.52 | 7.18 |
| ATCGAAAGGTCGACGAGGTGAGGATACACCGTTT | 4.5 | 3.36 | 0.0188 | 2.44 | 0.655 | 4.27 | 3.09 | 3.46 | 1.36 | 2.36 |
| CATACAGGGTCTGCTAGGCCAGAGTAGGGACGGC | -0.237 | -0.31 | -0.443 | -0.834 | -0.599 | -0.452 | 0.152 | -0.899 | -0.808 | -0.386 |
| ACAGACAGGTGATGAAGGTAACTCTGGCTATCAT | -0.247 | -0.358 | -0.109 | -0.536 | -0.538 | -0.229 | 0.485 | -0.185 | 0.143 | 0.132 |
| ATTAGCAGGCCAAGTTTGGGTCACTCAAACAAAG | 0.082 | 0.215 | -0.128 | 0.803 | -0.539 | 1.62 | 0.124 | 0.309 | -0.279 | 0.138 |
| TCTCGGAGGACCCGAAGGTCAGAGCTTTCCAGAG | 0.805 | 0.637 | -0.12 | 0.902 | -1.45 | 1.69 | 0.0649 | 1.18 | 1.64 | 1.63 |
| CCTCGGAGGACAACAGGAGGTCAGAGCCGCCAGA | 0.835 | 2.03 | 1.67 | 1.17 | -0.539 | 1.92 | 0.457 | 0.136 | -0.412 | -0.258 |
| TCTCGGGGGACACGAAAGGTCAGAGCTCGACATC | 4.5 | 5.39 | 3.18 | 5.47 | 5.76 | 5.03 | 3.63 | 4.96 | 3.73 | 4.14 |
| CGTCCAAGGTCAGAGAGGTCAGAGAATGCCGAGT | 6.45 | 5.34 | 3.4 | 4.53 | 0.508 | 5.1 | 3.75 | 4.28 | 1.33 | 3 |
| CGTCAAAGTTCAACTCAGGTAACGTAAAGCACGC | 7.13 | 6.43 | 4.59 | 4.35 | 1.99 | 5.08 | 4.66 | 5.43 | 2.08 | 4.01 |
| CCTACTGGGGCATCAGGTCATTGATATCAACGTT | 1.51 | 1.23 | 1.04 | 1.47 | -0.819 | 3.15 | 4.22 | 4.7 | 2.26 | 4.13 |
| CGACCAAGGTCATAGGAGGTCAGTGAAGACAGAT | 7.7 | 7.58 | 4.51 | 5.89 | 0.466 | 5.7 | 6.04 | 5.91 | 2.45 | 4.68 |
| CCTCGGAGGACAACAGGAGGTCAGTGCTGCCAGA | 0.821 | 1.62 | 1.58 | 1.15 | -0.378 | 1.62 | 0.333 | 0.375 | -0.857 | -0.495 |
| GATACAGGGTCAGCTAGAGGCCATAGTATGGAAA | 4.67 | 3.04 | -0.128 | 2.94 | -0.352 | 4.53 | 4.05 | 3.34 | 0.897 | 2.51 |
| ACCGAAAGGTCGTGAGGTGAGTATACAGAAAGGC | 5.42 | 3.86 | -0.204 | 3.02 | 0.134 | 5.29 | 3.99 | 4.37 | 1.42 | 2.8 |
| ACAGACAGGTGAGTGAAGGTAACTAAGCTGGACG | 0.105 | -0.0477 | -0.437 | -0.48 | -0.463 | 0.107 | 0.457 | -0.0366 | -0.0843 | -0.406 |
| GGAACGAGGGCAAGTTGACAGCAGAGTTTGATGG | 0.854 | 0.43 | -0.472 | 0.324 | -0.45 | 1.69 | 1.15 | 1.35 | 0.346 | 0.686 |

From the supplement of paper PMC6555819
